# Inconclusive results are not listed. Values without a mark were called inactive. Calls of active or inactive are those of the source. The call rests on the fitted dose curve; in most records, active means well fitted activation curve with a large enough effect; inconclusive means small, poorly fitted or top-dose-only effect; inactive means no such curve, though single readings can be large or run the other way.
# Assay: qHTS for Activators of Parkin Expression: LOPAC Validation Assay (FLuc Reporter) (AID 720573)
# Conditions: Cell line, PRKN promoter firefly luciferase reporter, vehicle wells = 0, positive control = 100%; series mostly up to 46.1 µM; activation: at the top concentration
# Description: Parkin is an E3 ubiquitin ligase localized in the cytosol of cells expressed in many tissues, including brain, skeletal muscle, heart and liver tissues. One hour after stress induction by mitochondrial uncouplers (which mimic mitochondria damage by decreasing the mitochondrial inner membrane electrochemical gradient that is used to produce ATP), Parkin translocates from the cytosol to mitochondria in many cultured cell types, including neurons and HeLa cells. Administration of other mitochondrial poisons, such as Paraquat and azide in cells lacking mitochondrial DNA (mtDNA), induces Parkin translocation to mitochondria. […] It was proposed that Parkin (together with Pink1) mediates a mitochondrial quality control pathway to maintain organelle population fidelity by removing damaged mitochondria. Understanding the normal physiologic role of Parkin (and Pink1) may uncover novel treatment strategies for sporadic Parkinson's disease patients with mutation in these genes.
# A cell based qHTS in 1536 well format was developed assess modulation of Parkin expression using a neuronal cell line that stably expresses a stably expresses a luminescent coincidence reporter (FLuc and NLuc reporters) behind the Parkin promoter. The LOPAC library is used to validate the assay for quantitative high-throughput screening. The data herein reports the signal from the FLuc reporter. An increase in this signal = activation of Parkin expression. For this assay , a positive control normalized signal increase corresponding to a high quality qHTS curve class in both luminescent channels is the desired outcome for this assay.
# NIH Chemical Genomics Center [NCGC]
# NIH Molecular Libraries Probe Centers Network [MLPCN]
# Assay Submitter (PI): Richard Youle, National Institute of Neurological Disorders and Strokes (NINDS), NIH
# [1] Narendra, D., et al., Parkin is recruited selectively to impaired mitochondria and promotes their autophagy. J Cell Biol, 2008. 183(5): p. 795-803.
# [2] Suen, D.F., et al., Parkin overexpression selects against a deleterious mtDNA mutation in heteroplasmic cybrid cells. Proc Natl Acad Sci U S A, 2010. […] 11835-40.
# [3] Cheng K, Inglese J. A coincedence reporter-gene system for high-throughput screening. Nat Methods. 2012: 9(10);937
# Five microliters (1,500 cells/well) of the Parkin coincidence reporter cells were seeded to 1536 well assay plates (Greiner Catalog # 789173-F) and incubated at 37 C, 5% CO2 for 24 hours. Compounds (23 nL) were pinned using the Kalypsys robotic system equipped with 1536 pin head adaptor in 7-point dose response. The assay plates were incubated for additional 24 hr at 37 C, 5% CO2 followed by a volume reduction in each well to 2 uL using an automated plate washer/aspirator. Following the volume reduction,2 uL of FLuc detection reagent and plates were incubated for 10 minutes at room temperature. The FLuc luminescence signal was obtained using the PerkinElmer ViewLux plate imager and then 2 uL of NanoLuc detection reagent was added to the plates. After another 10 minute incubation, NanoLuc signal was obtained using the PerkinElmer ViewLux plate imager as before. Data from each channel was normalized to DMSO (neutral control) and the positive control compounds (100%).
SMILES,activation [%],outcome
CC(C)(C)NCC(O)c1ccccc1Cl (stereo not given),7.1,–
O=c1[nH]oc2c1CCNC2,-2.72,–
NCCc1ccc(O)cc1,2.26,–
O=P1(N(CCCl)CCCl)NCCCO1 (stereo not given),-8.49,–
Cc1ncsc1CCCl,-6.28,–
O=C(O)CCCc1ccc(N(CCCl)CCCl)cc1,-11.8,–
C=C(C)[C@H]1CN[C@H](C(=O)O)[C@H]1CC(=O)O,2.07,–
CCCCC/C=C\C/C=C\C/C=C\C/C=C\CCCC(=O)NCC(=O)O,-12.8,–
CC(NC(C)(C)C)C(=O)c1cccc(Cl)c1 (stereo not given),2.71,–
CCC1(c2ccc(N)cc2)CCC(=O)NC1=O (stereo not given),-9.22,–
O=C(CCCN1CCC2(CC1)C(=O)NCN2c1ccccc1)c1ccc(F)cc1,3.45,–
CC(C)c1cccc(C(C)C)c1O,-8,–
CC(C)N(CCC(C(N)=O)(c1ccccc1)c1ccccn1)C(C)C (stereo not given),–,inactive
COc1ccc2c(c1OC)C(=O)O[C@H]2[C@@H]1c2cc3c(cc2CCN1C)OCO3,0.291,–
CN1C(=O)CCS(=O)(=O)C1c1ccc(Cl)cc1 (stereo not given),-10.3,–

# From PubChem BioAssay (NCATS)
